Bioassay records from PubChem.
Compounds with a hit are over-represented: about 2.7% of the library has one in this group of screens.
TMEM16A act = mouse TMEM16A channel activation, primary screen; actives 0.3% (n = 340,000); HEK293 TMEM16A/YFP-H148Q/I152L, iodide quench fluorescence; active compounds read low; B-score at 10 µM;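 active = fluorescence-ratio B-score plate-corrected deviation score at least 3 library SD below zero, with starting fluorescence score within 5 deviations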;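 also: channel opened by trigger with iodide after compound preincubation; score built on the fluorescence ratio of max minus min over baseline; more negative score means more quench and so TMEM16A activation or potentiation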
PP1 inh = counter-screen for PP5 inhibitors: inhibitors of human PP1-alpha; AID 2235; purified PP1alpha, OMFP fluorescence; actives 0.9% (n = 320,000); P62136; inhibition, % at 6.7 µM;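 active = inhibition above the mean inhibition of all tested compounds plus 3 SD, computed separately for each screening campaign, cut at about 15% in these data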
ANO1 block = blocks the mouse calcium-activated chloride channel TMEM16A | Q8BHY3 | actives 1.2% (n = 310,000) | normalized B-score (activity score, 25-100; higher = stronger inhibition) at 10 µM | HEK293 TMEM16A/YFP iodide influx fluorescence, ionomycin;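 active = ratio plate-corrected score three or more library SD toward inhibition, starting fluorescence score within five deviations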;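 also: score derived from kinetic fluorescence span divided by baseline fluorescence per well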
FID counter = counter-screen for HCV NS3 helicase inhibitors: DNA intercalator displacement. inhibition, % at 7.9 µM. actives 0.17% (n = 290,000). DNA fluorescent intercalator displacement, fluorescence; in the data active = inhibition above about 37%;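 also: 0% = vehicle and 100% = reference compound; higher means more ethidium bromide displaced from hairpin DNA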
PREPL inhibitor = inhibitors of human prolyl oligopeptidase-like enzyme PREPL | Q4J6C6 | recombinant PREPL, fluorescence polarization activity-based probe | inhibition, % at 5.96 µM | actives 0.68% (n = 320,000) | AID 2751; in the data active = inhibition above about 43%;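 also: 0% = enzyme with DMSO and 100% = wells lacking enzyme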
PP5 inh = inhibitors of human protein phosphatase 5 (PP5); P53041; purified PP5c, OMFP substrate fluorescence; inhibition, % at 6.7 µM; actives 0.18% (n = 320,000); AID 1987;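 active = inhibition above the campaign's mean inhibition across all tested compounds plus 3 SD, cut at about 9.5% in these data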;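 also: 0% = DMSO only and 100% = 100 µM cantharidin control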
Target sequence (P53041 whole entry, looked up): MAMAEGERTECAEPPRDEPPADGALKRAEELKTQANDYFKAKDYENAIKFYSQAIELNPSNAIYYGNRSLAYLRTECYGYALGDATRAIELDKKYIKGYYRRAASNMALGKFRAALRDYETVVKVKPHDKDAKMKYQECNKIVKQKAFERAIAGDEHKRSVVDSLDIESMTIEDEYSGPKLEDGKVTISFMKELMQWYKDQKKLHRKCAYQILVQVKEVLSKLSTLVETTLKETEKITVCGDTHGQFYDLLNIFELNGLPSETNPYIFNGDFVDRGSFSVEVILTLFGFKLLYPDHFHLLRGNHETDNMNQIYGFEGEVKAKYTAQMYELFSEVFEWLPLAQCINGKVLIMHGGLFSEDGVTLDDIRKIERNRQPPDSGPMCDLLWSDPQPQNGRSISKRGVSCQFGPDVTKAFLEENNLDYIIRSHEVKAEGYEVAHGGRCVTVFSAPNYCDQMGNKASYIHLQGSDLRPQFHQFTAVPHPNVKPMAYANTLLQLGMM
PP1 confirm = confirmation of human PP1 phosphatase inhibitors; shares compounds with PP1 inh; purified PP1alpha, OMFP substrate fluorescence; inhibition, % at 6.7 µM; actives 52% (n = 1,900);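 active = mean PP1 inhibition above a set limit taken from the earlier primary screen, cut at about 15% in these data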
PP5 counter = PP5 phosphatase inhibition, counter-screen for PP1 inhibitors; shares compounds with PP1 inh; purified PP5c, OMFP fluorescence; inhibition, % at 6.7 µM; actives 4% (n = 1,900);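 active = mean PP5 inhibition over triplicate wells above about 9.5% taken from the earlier PP1 screen, limit read from the data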
Numbers without * were called inactive; i = inactive; . = not tested or not shown.

SMILES	TMEM16A act	PP1 inh	ANO1 block	FID counter	PREPL inhibitor	PP5 inh	PP1 confirm	PP5 counter
c1ccc(CCNc2nc(-c3ccccn3)cs2)cc1	i	35.0*	i	-5.0	37.7	4.2	44.1*	5.1
O=c1[nH]c(NCCO)nc2c1C1(CCCCC1)Cc1ccccc1-2	i	18.6*	i	-23.1	-7.4	1.0	2.5	0.3
Clc1ccccc1OCCn1cnc2ccccc21	i	0.1	i	-0.3	2.7	1.7	.	.
Cc1c(OCC(=O)NCC(O)c2ccccc2)ccc2c(-c3ccccc3)cc(=O)oc12 (stereo not drawn)	i	-4.2	i	-34.0	-4.0	1.5	.	.
CCc1nnc(NC(=O)C(NC(=O)c2ccccc2Cl)C(C)C)s1 (stereo not drawn)	i	-3.4	i	-14.8	-4.1	3.0	.	.
O=C1OC[C@@H]2CCCN2C(=O)[C@@H](CC(=O)N(CCO)Cc2ccccc2)C/C=C\C[C@@H]1Cc1ccc(F)cc1	i	.	.	.	26.8	.	.	.
CN(C)C(=O)c1c(NC(=O)c2ccccc2)sc2c1CCC2	i	-3.7	i	-5.5	5.0	-0.6	.	.
CCOc1ccc(NC(=O)CNC(=O)c2nn(-c3ccc(OC)c(OC)c3)c(=O)c3ccccc23)cc1	i	8.3	i	-33.4	5.7	0.5	.	.
CC(=O)NC(c1ccc(C)cc1)c1cc([N+](=O)[O-])c2cccnc2c1O (stereo not drawn)	i	18.5*	i	-4.8	0.5	5.8	21.2*	3.2
CN(C)S(=O)(=O)N(CC(=O)N1CCN(Cc2ccccc2)CC1)c1ccccc1	i	-0.7	i	-16.8	-5.7	0.0	.	.
Cn1c(=NC(=O)c2ccc(S(=O)(=O)N3CCCc4ccccc43)cc2)sc2cc(S(C)(=O)=O)ccc21	i	-1.2	i	-2.9	5.0	0.7	.	.
COc1ccc(OC)c(NC(=O)CSc2nnc(CCCO)n2-c2ccccc2)c1	i	20.9*	i	-19.7	10.9	0.1	-4.2	-2.0
COc1cccc(N=Nc2ccc(O)c3ncccc23)c1	i	26.9*	i	-8.1	11.4	3.7	23.4*	-1.1
COc1cccc(/C=N/NC(=O)c2[nH]c(C)c(C(=O)N/N=C/c3cccc(OC)c3O)c2C)c1O	i	24.7*	i	-24.6	31.3	3.3	28.2*	-2.5
CCOC(=O)c1nc(NCc2ccccc2)c2ccccc2n1	i	-1.0	i	-18.8	-1.2	-1.7	.	.
Cc1cccc(N2CCN(S(=O)(=O)c3ccc4c(c3)CC(=O)N4C)CC2)c1C	i	17.8*	i	-39.5	-2.8	0.7	8.4	3.2
CC(=O)Nc1nc(Cn2nnc(-c3ccc4c(c3)OCO4)n2)nc(N(C)C)n1	i	-0.9	i	-2.6	5.2	1.3	.	.
Cc1ccc(S(=O)(=O)n2ccc3c(OCCOCCSCC(NC(=O)OC(C)(C)C)C(=O)O)cccc32)cc1 (stereo not drawn)	i	20.7*	i	-13.1	-2.5	5.7	9.3	3.7
COc1ccc(N2CCN(c3ncnc4c3cnn4-c3ccc(C)cc3C)CC2)cc1	i	1.6	i	-6.4	22.1	1.2	.	.
COc1cc(-c2noc(C)c2C#CCO)cc(OC)c1OC	i	2.5	i	-18.3	16.6	-2.2	.	.
Nc1c(C(=O)c2ccc(Br)cc2)oc2ccccc12	i	17.7*	i	-0.3	15.9	2.9	-3.6	-3.4
O=C(O)c1cc(-c2ccc(Cl)cc2)n(-c2ccc(F)cc2)n1	i	46.9*	i	-36.4	4.5	0.3	37.2*	-2.5
CCc1nccn1CCC(=O)N1CCCC(N2CCN(c3cccc(Cl)c3)CC2)C1 (stereo not drawn)	i	.	i	6.6	.	.	.	.
CC(C)C(C(=O)O)N1C(=O)/C(=C/C=C/c2ccco2)SC1=S (stereo not drawn)	i	19.5*	i	-8.7	34.6	0.7	14.2	-3.1
COc1cccc(/C=N/NC(=O)C(=O)Nc2ccccc2OC(F)(F)C(F)F)c1O	i	19.6*	i	-12.6	9.6	1.9	27.1*	-3.3
SMILES	TMEM16A act	PP1 inh	ANO1 block	FID counter	PREPL inhibitor	PP5 inh	PP1 confirm	PP5 counter
CC(C)c1ccc(C(=O)NCCCN2CCOCC2)cc1	i	-2.6	i	7.0	8.6	2.8	.	.
Cc1ccc(-c2c(=O)n(OCc3ccccn3)c3ccccc3[n+]2[O-])cc1	.	.	.	-4.4	.	.	.	.
COc1cc(NS(=O)(=O)c2ccc(Nc3nc(-c4ccccn4)cs3)cc2)nc(OC)n1	i	63.1*	i	-31.3	-0.1	7.1	70.9*	0.9
CCCC(=O)Nc1c2c(nn1-c1ccc(OC)cc1)CS(=O)(=O)C2	i	-3.9	i	-0.7	-0.3	-3.8	.	.
O=C(O)C1C2CCC(O2)C1C(=O)Nc1ccc(Br)cc1F (stereo not drawn)	i	58.4*	i	-4.8	11.7	65.6*	14.4	21.0*
NC(=O)CC(NC(=O)Cc1ccc(Br)cc1)c1ccc(N2CCN(c3ccc(F)cc3)CC2)c([N+](=O)[O-])c1 (stereo not drawn)	i	18.3*	i	.	9.1	2.9	14.9	0.4
CCOC(=O)c1c(NC(=O)CSc2nc3cccnc3n2C)sc(C(C)=O)c1C	i	-2.3	i	-6.5	6.3	3.1	.	.
Cn1nc([N+](=O)[O-])c(C(C#N)c2ccccn2)c(Cl)c1=O (stereo not drawn)	i	2.1	i	3.0	2.1	0.5	.	.
Cc1cccc(OCC(=O)Nc2ccc(C(=O)Nc3ccccc3C(=O)O)cc2)c1C	i	9.4	i	6.3	-5.1	2.7	.	.
COc1ccc(OC)c(NC(=O)CCN2CCN(C/C=C/c3ccccc3)CC2)c1	i	0.9	i	3.5	38.0	-0.4	.	.
CCOC(=O)Cc1cc(=O)n(-c2nc3ccccc3s2)[nH]1	i	44.4*	i	-17.9	6.5	0.3	-3.0	-5.4
COc1ccc(S(=O)(=O)N2CCN(c3nc(-c4cccnc4)nc4ccccc34)CC2)cc1	i	20.8*	.	.	-70.3	2.4	16.6*	-1.1
